# From PubChem BioAssay (NCATS)
# Results filed as inconclusive are left out. The list shows a part of the results. The source made the active and inactive calls. The call rests on the fitted dose curve; in most records, active means well fitted curve in the direction sought with a large enough effect; inconclusive means small, poorly fitted or top-dose-only effect, or another doubt; inactive means no such curve, though single readings can be large; an effect the other way counts as inactive or inconclusive.
# Biological target: DNA polymerase kappa (Homo sapiens) (UniProt Q9UBT6)
# Sequence (Q9UBT6 whole entry, looked up): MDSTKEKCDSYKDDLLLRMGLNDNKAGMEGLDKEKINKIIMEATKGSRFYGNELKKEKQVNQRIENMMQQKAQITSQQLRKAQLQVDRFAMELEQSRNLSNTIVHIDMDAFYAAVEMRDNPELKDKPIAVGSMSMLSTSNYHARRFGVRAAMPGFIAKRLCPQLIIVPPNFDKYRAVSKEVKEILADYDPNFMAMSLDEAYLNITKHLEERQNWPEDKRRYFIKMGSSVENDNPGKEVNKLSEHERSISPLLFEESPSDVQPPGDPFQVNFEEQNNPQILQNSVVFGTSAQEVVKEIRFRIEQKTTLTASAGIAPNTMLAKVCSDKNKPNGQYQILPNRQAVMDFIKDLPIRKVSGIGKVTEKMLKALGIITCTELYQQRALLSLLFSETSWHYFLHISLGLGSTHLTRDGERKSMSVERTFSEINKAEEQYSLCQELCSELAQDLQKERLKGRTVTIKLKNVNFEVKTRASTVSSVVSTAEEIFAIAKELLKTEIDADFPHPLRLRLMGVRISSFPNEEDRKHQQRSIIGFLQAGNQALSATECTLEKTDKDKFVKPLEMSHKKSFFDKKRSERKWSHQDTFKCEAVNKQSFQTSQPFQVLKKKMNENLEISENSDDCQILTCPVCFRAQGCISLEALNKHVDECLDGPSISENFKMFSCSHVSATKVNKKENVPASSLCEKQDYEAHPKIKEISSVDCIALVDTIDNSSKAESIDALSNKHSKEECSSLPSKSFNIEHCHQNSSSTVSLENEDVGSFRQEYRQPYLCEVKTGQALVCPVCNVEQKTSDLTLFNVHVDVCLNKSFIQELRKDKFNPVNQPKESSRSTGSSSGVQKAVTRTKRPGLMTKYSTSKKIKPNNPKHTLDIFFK
# Test: qHTS for Inhibitors of Polymerase Kappa: Confirmatory Assay for Cherry-picked Compounds (AID 720501); further: potency means the concentration at half of the fitted maximal effect
# Settings: purified Pol-kappa, fluorescent strand-displacement substrate
# Outline: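 10 nM human Pol-kappa was preincubated with compound 15 min at room temperature, then 50 nM (final) primer/template substrate with TAMRA-labeled reporter strand and BHQ-2-labeled template added. Fluorescence (Ex 525, Em 598 nm) read at 0 and 10 min.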
row,SMILES,Potency
1,CCc1nc2cccnc2n1-c1ccc(C(=O)O)cc1,18.9 µM (active)
2,COc1cc(/C=C2/C(=O)NN(c3ccc(F)cc3)C2=O)cc([N+](=O)[O-])c1O,37.7 µM (active)
3,O=C(O)c1ccc(NS(=O)(=O)c2ccc3c(c2)C(=O)c2cc(S(=O)(=O)Nc4ccc(C(=O)O)cc4)ccc2-3)cc1,16.8 µM (active)
4,NC(CSC(c1ccccc1)(c1ccccc1)c1ccc(-c2ccccc2)cc1)C(=O)O (stereo not given),67 µM (active)
5,O=C(O)C1CCN(c2ccc([N+](=O)[O-])cc2[N+](=O)[O-])CC1,42.3 µM (active)
6,CCOc1ccccc1/C=c1\sc2nc(-c3ccco3)nn2c1=O,47.4 µM (active)
7,Cc1ccc2cc(/C=N/Nc3ccc(C(=O)O)cc3)c(Cl)nc2c1,26.7 µM (active)
8,O=C1NN(c2ccccc2)C(=O)/C1=C/c1ccc(-c2cccc(C(=O)O)c2)o1,16.8 µM (active)
9,COc1ccc(CNC(=O)c2nnn(CC(=O)Nc3cc(C)cc(C)c3)c2N)cc1,47.4 µM (active)
10,COc1ccccc1C(=O)N/C(=C/c1ccco1)C(=O)Nc1ccc(C(=O)O)cc1,15 µM (active)

# Biological target: DNA polymerase eta (Homo sapiens) (UniProt Q9Y253)
# Sequence (Q9Y253 whole entry, looked up): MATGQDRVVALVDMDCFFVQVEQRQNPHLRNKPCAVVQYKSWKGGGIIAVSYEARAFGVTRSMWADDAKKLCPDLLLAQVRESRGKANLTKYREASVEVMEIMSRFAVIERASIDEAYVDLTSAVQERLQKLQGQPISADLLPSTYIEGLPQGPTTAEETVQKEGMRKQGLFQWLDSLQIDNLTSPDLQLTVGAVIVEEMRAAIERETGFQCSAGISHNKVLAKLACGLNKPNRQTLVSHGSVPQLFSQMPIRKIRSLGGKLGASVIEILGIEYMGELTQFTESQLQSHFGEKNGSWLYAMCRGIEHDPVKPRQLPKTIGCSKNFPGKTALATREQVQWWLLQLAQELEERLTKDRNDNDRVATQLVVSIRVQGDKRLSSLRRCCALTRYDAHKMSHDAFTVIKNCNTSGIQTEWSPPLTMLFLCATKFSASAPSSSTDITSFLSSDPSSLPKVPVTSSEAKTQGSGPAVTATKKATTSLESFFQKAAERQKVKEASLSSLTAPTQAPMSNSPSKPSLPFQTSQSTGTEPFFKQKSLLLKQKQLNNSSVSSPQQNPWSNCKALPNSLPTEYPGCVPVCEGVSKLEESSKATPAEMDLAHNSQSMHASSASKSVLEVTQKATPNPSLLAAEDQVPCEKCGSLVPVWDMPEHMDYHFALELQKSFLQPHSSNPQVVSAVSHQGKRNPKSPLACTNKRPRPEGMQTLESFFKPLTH
# Test: qHTS for Inhibitors of Polymerase Eta: Confirmatory Assay for Cherry-picked Compounds (AID 720502); further: potency means the concentration at half of the fitted maximal effect
# Settings: Pol eta primer extension, TAMRA/BHQ fluorescence, 10 min
# Outline: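 Readout: TAMRA dequenching, ex 525/em 598 nm, read at 0 and 10 min. Enzyme: 10 nM human Pol eta, preincubated with compound 15 min RT. Substrate: 50 nM final annealed primer/reporter/template duplex.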
row,SMILES,Potency
1,NC(=O)CSc1nnc(NC(=O)c2ccc(Br)o2)s1,26.9 µM (active)
2,O=C(Nc1ccc(S(=O)(=O)Nc2nccs2)cc1)c1cc(-c2ccncc2)nc2ccccc12,67.5 µM (active)
3,Cc1nnc(SCC(=O)Nc2ccc(S(=O)(=O)Nc3ccc(Cl)nn3)cc2)s1,53.6 µM (active)
4,C#Cc1ccc([C@@H]2C=C(C(=O)O)O[C@H](OCCCCO)C2)cc1,84.9 µM (active)
5,CCc1nc2cccnc2n1-c1ccc(C(=O)O)cc1,10.7 µM (active)
6,Cc1cc(C)cc(C(=O)NC2C(=O)N3C(C(=O)O)=C(CSc4nnc(C)s4)CSC23)c1 (stereo not given),26.9 µM (active)
7,O=C1Nc2ccc([N+](=O)[O-])cc2C1=Nc1cccc(CO)c1,75.7 µM (active)
8,CCCN1CCN(C(=O)Cn2ncc3ccccc32)CC1,75.7 µM (active)
9,NC(CSC(c1ccccc1)(c1ccccc1)c1ccc(-c2ccccc2)cc1)C(=O)O (stereo not given),75.7 µM (active)
10,Cc1ccc(NC(=O)c2cc(-c3ccc(C)o3)nc3ccccc23)nc1,75.7 µM (active)
11,CC1CCN(c2ccc(S(=O)(=O)Nc3cc(C(=O)O)cc(C(=O)O)c3)cc2[N+](=O)[O-])CC1,60.1 µM (active)
12,O=C(Cc1ccc(S(=O)(=O)N2CCCC2)s1)NC1CCCCCC1,60.1 µM (active)
13,COC(=O)Cc1cc(=O)n(-c2nc3ccccc3s2)[nH]1,84.9 µM (active)
14,CCOc1ccccc1/C=c1\sc2nc(-c3ccco3)nn2c1=O,60.1 µM (active)
15,CC1=NN(c2ccc(Cl)c(C(=O)O)c2)C(=O)/C1=C/c1ccc(-c2ccccc2[N+](=O)[O-])o1,75.7 µM (active)
16,Cc1ccc2cc(/C=N/Nc3ccc(C(=O)O)cc3)c(Cl)nc2c1,30.1 µM (active)
17,O=C1NN(c2ccccc2)C(=O)/C1=C/c1ccc(-c2cccc(C(=O)O)c2)o1,30.1 µM (active)
18,Cc1oc2c(C)c3oc(=O)c(CC(=O)N[C@@H](CC(C)C)C(=O)N[C@@H](Cc4ccccc4)C(=O)O)c(C)c3cc2c1C,47.8 µM (active)
19,C=C(C)C(=O)O[C@H]1C/C(C)=C\C(=O)/C=C(\C)[C@H](O)[C@@H]2OC(=O)C(=C)[C@@H]21,75.7 µM (active)
20,COc1ccccc1C(=O)N/C(=C/c1ccco1)C(=O)Nc1ccc(C(=O)O)cc1,53.6 µM (active)

# Tested on: not listed separately
# Test: qHTS Assay for Identifying Gametocytocidal Compounds (AID 743244);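 further: on the % scale 0 is the no-effect control and ±100 the full control effect; actives lower the fluorescent signal which means gametocytes are killed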
# Settings: P. falciparum 3D7 stage III-V gametocytes, alamarBlue, 72 h; stronger effect = lower value
# Outline: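 Stage III–V gametocytes of P. falciparum 3D7 were seeded at 20,000 cells/well onto pre-dispensed compounds. After 72 h, 37 °C, 5% CO2, alamarBlue was added for another 24 h.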
row,SMILES,max response
1,C=C1C(=C/C=C2\CCC[C@]3(C)[C@@H]([C@H](C)CCCC(C)C)CC[C@@H]23)C[C@@H](O)C[C@@H]1O,-2.16% (inactive)
2,CCCCCCCCCCCCCCCC(=O)O[C@@H]1[C@@H](O)[C@@H](O)[C@@H]([C@H](NC(=O)[C@@H]2C[C@@H](CCC)CN2C)[C@H](C)Cl)O[C@@H]1SC,-16.5% (inactive)
3,CC[C@]1(O)CC2CN(CCc3c([nH]c4ccccc34)[C@@](C(=O)OC)(c3cc4c(cc3OC)N(C)[C@H]3[C@@](O)(C(N)=O)[C@H](O)[C@]5(CC)C=CCN6CC[C@]43[C@@H]65)C2)C1 (stereo not given in full),-7.92% (inactive)
4,O=C(O)[C@H]1/C(=C/CO)O[C@@H]2CC(=O)N21,8.98% (inactive)
5,CN(C)c1cc(NC(=O)CNC(C)(C)C)c(O)c2c1C[C@H]1C[C@H]3[C@H](N(C)C)C(=O)C(C(N)=O)=C(O)[C@@]3(O)C(=O)C1=C2O,7.63% (inactive)
6,CCCCC(F)(F)[C@@]1(O)CC[C@H]2[C@@H](CC(=O)[C@@H]2CCCCCCC(=O)O)O1,2.98% (inactive)
7,NC[C@@H]1O[C@H](O[C@H]2[C@@H](O)[C@H](O[C@@H]3[C@@H](O)[C@H](N)C[C@H](N)[C@H]3O[C@H]3O[C@H](CN)[C@@H](O)[C@H](O)[C@H]3N)O[C@@H]2CO)[C@H](N)[C@@H](O)[C@@H]1O,-12% (inactive)
8,N[C@H]1CN(c2c(F)cc3c(=O)c(C(=O)O)cn(C4C[C@H]4F)c3c2Cl)CC12CC2 (stereo not given in full),-6.9% (inactive)
9,CC(O)[C@@H]1NC(=O)[C@H](CCCCN)NC(=O)[C@@H](Cc2c[nH]c3ccccc23)NC(=O)[C@H](Cc2ccccc2)NC(=O)[C@@H](NC(=O)[C@H](N)Cc2ccccc2)CSSC[C@@H](C(=O)N[C@H](CO)[C@@H](C)O)NC1=O (stereo not given in full),-8.72% (inactive)
10,C/C=C/C1=C(C(=O)O)N2C(=O)[C@@H](NC(=O)[C@H](N)c3ccc(O)cc3)[C@H]2SC1,9.08% (inactive)
